Measured values reported in PubChem BioAssay AID1852 (Sanford-Burnham Center for Chemical Genomics, 2009).
In all, about 2,500 compounds went through this assay and about 1,100 (44%) were called active. The set was probably picked from earlier hits. The list shows a part of the results. Values without a mark were called inactive.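 How the source made its calls: active means inhibition above 50% at 4 µM in the single-point screen; inactive means inhibition of 50% or less.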

assay: blockers of TNF-a NF-kB luciferase induction – cell-based, HEK293T NF-kB-Luc, luminescence, selectivity assay for NOD1/NOD2 signaling inhibitor project, primary screen (AID 1852); conditions: TNF-a induced, 14 h, at 4 µM, hits give high values

Row | Structure (SMILES) | inhibition
1 | COc1ccc(CCN2CC(C(=O)N(C)CC(=O)Nc3cccc(F)c3)CC2=O)cc1OC (stereo unspecified) | 21.5%
2 | O=C(Nc1nnc(-c2ccc(F)cc2)o1)c1cc(Cl)sc1Cl | 96.6% (active)
3 | CCc1cccc(NC(=O)C2CCCN(S(=O)(=O)c3cccs3)C2)c1 (stereo unspecified) | 18.2%
4 | O=[N+]([O-])c1ccc(N2CCN(c3ccccc3)CC2)nc1 | -49.6%
5 | Cc1cccc(NC2=C/C(=N/S(=O)(=O)c3cccs3)c3ccccc3C2=O)c1 | 63.9% (active)
6 | O=C(Nc1ccc(F)cc1)c1nn(-c2ccccc2)c(=O)cc1Cl | -30.5%
7 | O=C(OCC(=O)N1CCOCC1)c1ccccc1Br | 0.9%
8 | NC(=O)c1sc2nc3c(c(-c4ccco4)c2c1N)CCCC3 | 83.5% (active)
9 | Cc1cc(Br)ccc1NC(=O)c1cnc(N2CCN(c3ccccn3)CC2)c2ccccc12 | 73.3% (active)
10 | Cn1c(SC2=CS(=O)(=O)c3ccccc32)nc2ccccc21 | 56% (active)
11 | CCCCc1cc(=O)oc2cc(O)cc(O)c12 | 21.4%
12 | O=[N+]([O-])c1ccc(O)c(/C=N/Nc2ncnc3c2cnn3-c2ccccc2)c1 | 46.3%
13 | O=C(Nc1nnc(-c2ccco2)o1)c1ccc2ccccc2c1 | 77.9% (active)
14 | CC(=O)c1c(C)[nH]c(C(=O)Nc2nc(-c3ccc(-c4ccccc4)cc3)cs2)c1C | -7.7%
15 | O=C(Nc1ccccc1Cl)/C(Cl)=C(\Cl)S(=O)c1ccccc1 (stereo unspecified) | 107% (active)
16 | Cc1cc(C(=O)CCl)c(C)n1-c1cccc(S(=O)(=O)N2CCOCC2)c1 | 52.4% (active)
17 | Cc1ccc(C(=O)CN2C(=O)c3ccccc3S2(=O)=O)cc1 | 85.1% (active)
18 | O=C(NC(NC(=S)Nc1ccc(Cl)cc1Cl)C(Cl)(Cl)Cl)c1cccc([N+](=O)[O-])c1 (stereo unspecified) | 95.7% (active)
19 | CCCCCCCCCCn1ccc(=N)cc1 | 83.1% (active)
20 | c1ccc2c(c1)oc1c(Nc3ccc(CN4CCOCC4)cc3)ncnc12 | 4.6%
21 | COc1ccc(NS(=O)(=O)c2cccc(NC(=O)c3ccc(S(=O)(=O)N4CCCCCC4)cc3)c2)cc1 | 90.7% (active)
22 | O=C(Nc1ccc(N2CCN(Cc3ccccc3F)CC2)cc1)c1ccc([N+](=O)[O-])o1 | 20%
23 | COC(=O)c1sccc1NC(=O)CSc1ccccc1NS(=O)(=O)c1cc(Cl)ccc1Cl | 39%

Row | Structure (SMILES) | inhibition
24 | Cc1ccc(C2=NOC(=O)/C2=C\C=C\c2ccccc2)cc1 | 94.8% (active)
25 | Cc1ccc2c(c1)-c1ncc(C(=O)c3cc(Br)ccc3O)cc1CO2 | 36.7%
26 | COc1ccc(C)cc1NC(=O)C1CCN(S(=O)(=O)c2cccc3nonc23)CC1 | 94.5% (active)
27 | COc1ccccc1C(=O)NCc1ccc(-c2nc3ccccc3s2)cc1 | 14.3%
28 | COc1ccc(C(C(=O)NC2CCCCC2)N(C(=O)CCl)c2ccc(OC)cc2)cc1 (stereo unspecified) | 40.2%
29 | Cc1ccc(C(=O)NC(C#N)=C(Cl)Cl)cc1 | 94.7% (active)
30 | COC(=O)c1cccc2c1-c1ccccc1/C2=N/O | 67.3% (active)
31 | CCC(=O)NC(/C=C/c1ccccc1)c1cc([N+](=O)[O-])c2cccnc2c1O (stereo unspecified) | 81.6% (active)
32 | O=C(CN1C(=O)c2ccccc2S1(=O)=O)N1CCc2ccccc21 | 70.7% (active)
33 | Cc1ccc(-n2[nH]c(C)c(/C=N/Nc3ccc([N+](=O)[O-])cc3[N+](=O)[O-])c2=O)cc1C | 83.2% (active)
34 | Cc1ccc(OCC(=O)c2cc(C)n(-c3ccccc3)c2C)c([N+](=O)[O-])n1 | 72.3% (active)
35 | CCCS(=O)(=O)c1nnnn1-c1cccc(OC)c1 | 76.1% (active)
36 | COCCn1c(C)cc(C(=O)COC(=O)c2cccc(O)c2)c1C | 81.1% (active)
37 | COc1cc(NC(=O)c2ccccc2NS(=O)(=O)c2ccc(Cl)s2)cc(OC)c1 | 84.9% (active)
38 | COc1ccc(C(=O)Nc2nnc(S(=O)(=O)N(C)Cc3ccc(F)cc3)s2)cc1OC | -1%
39 | CCOC(=O)C(=CNc1ccc2c(c1)c1ccccc1n2CC)C(=O)OCC | 17.5%
40 | Cc1ccc(Sc2ccc(/C=C3/C(=O)NN(c4ccccc4)C3=O)o2)cc1 | -8.6%
41 | COc1cccc(-c2coc3c(C)c4oc(=O)c(CCC(=O)O)c(C)c4cc23)c1 | 69.3% (active)
42 | N#C/C(=C(/O)COc1ccc(Cl)cc1)c1nc2ccccc2s1 | 73.1% (active)
43 | CC1=NNC(=O)/C1=C\c1cn(-c2ccccc2)nc1-c1cccs1 | -42.7%
44 | O=C(CN1CCCC1)N/N=C/c1c(O)ccc2ccccc12 | 87.6% (active)
45 | CCOC(=O)c1c(-c2ccccc2)csc1NC(=O)CSc1nc(N)cc(N)n1 | 61.5% (active)
46 | O=C(Nc1cccc(NC(=O)c2ccc(-c3cccc(Br)c3)o2)c1)c1ccco1 | -15.4%
